This is a sample that favours compounds with a hit; in the whole collection about 4% have one here.
Peg3 prom inh-1 = inhibitors of Peg3 promoter. HeLa PEG-Prom luciferase reporter, luminescence, overnight. inhibition, % at 20 µM. actives 1.7% (n = 360,000);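 active = inhibition of at least 50% at 20 µM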
TROY signal inh = blocks TROY-dependent signaling in reporter cells; actives 0.98% (n = 360,000); Q293 LMP1-TROYcd NF-kB luciferase reporter, 4 h; inhibition, % at 10 µM;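 active = compounds whose plate-normalised and pattern-corrected inhibition of the luciferase reporter signal at the single screening dose is 50% or more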
TWEAK-Fn14 inh = blocks TWEAK-Fn14 interaction in a reporter cell assay | TWEAK-stimulated Fn14 reporter cells, luciferase luminescence, 8 h | inhibition, % at 10 µM | actives 2% (n = 360,000) | AID 1159606; in the data active = inhibition above about 50%
CF NFkB inh = inhibitors of cystic fibrosis induced NF-kB; actives 0.86% (n = 360,000); KKLEB NF-kB-GFP reporter, PAF-induced, GFP fluorescence overnight; inhibition, % at 5 µM; AID 588850;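 active = at least 50% inhibition at 5 µM, scaled per plate between neutral and stimulator controls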;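 note: PAF is a Pseudomonas aeruginosa culture filtrate used as stimulus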
KKLEB cytotox = reduces viability of KKLEB cystic fibrosis airway cells; actives 0.36% (n = 360,000); activity change (cytotoxicity), % at 5 µM; KKLEB CF airway cells viability, ATPlite luminescence, overnight; active compounds read low; cells stimulated with P. aeruginosa culture filtrate;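 active = corrected activity change at or below -50% at 5 µM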
HIF-2a block = blocks HIF-2a reporter activity; 786-0 RCC cells HIF-2a reporter, luciferase luminescence, overnight; inhibition, % at 18.8 µM; actives 0.72% (n = 360,000);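 active = inhibition of the luminescence signal of 40% or more relative to plate controls, in a single-dose primary screen at 18.75 µM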
Peg3 prom inh-2 = confirmation of Peg3 promoter inhibitors; shares compounds with Peg3 prom inh-1; HeLa PEG-Prom luciferase reporter, luminescence, overnight; inhibition, % at 20 µM; actives 84% (n = 1,300); AID 602417;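 active = at 20 µM dose, 40% or more inhibition averaged across four replicates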
Each line names hits and unclear results; the compound was inactive in the other large screens (follow-up assays come after a bar, where shown).

CCOC(=O)c1c(C)[nH]c(C(=O)OCC(=O)Nc2sccc2C(N)=O)c1C	Peg3 prom inh-1 70.3, TROY signal inh 63.9, TWEAK-Fn14 inh 83.6 | Peg3 prom inh-2 73.3
COc1ccccc1NC(=O)Nc1nc(C(N)CCc2ccccc2)cs1 (configuration not stated)	Peg3 prom inh-1 88 | Peg3 prom inh-2 95
Cc1ccc(C(=O)Nc2cccc(NC(=O)c3ccc(C)c([N+](=O)[O-])c3)n2)cc1[N+](=O)[O-]	none
CC1COc2ccccc2N1C(=O)c1ccc(Cl)cc1 (configuration not stated)	none
O=C1Nc2ccccc2-c2nnnn2C1N1CCC(Cc2ccccc2)CC1 (configuration not stated)	none (no result: Peg3 prom inh-1, TROY signal inh, TWEAK-Fn14 inh, CF NFkB inh, KKLEB cytotox)
O=C(O)c1ccccc1-c1ccccc1C(=O)Nc1nc2ccccc2s1	none
Cc1cccc(NC(=O)CSCC(=O)N(C)Cc2ccc(Cl)c(Cl)c2)c1	none
CN(C)c1ccc(/C=C(\C#N)c2ccccn2)cc1	Peg3 prom inh-1 78.2, TROY signal inh 74.4, TWEAK-Fn14 inh 93.6, KKLEB cytotox -90.8 | Peg3 prom inh-2 49.3
Cc1ccc2ncnc(Nc3ccccc3)c2c1	none
Cc1ccc2nc(/C(C#N)=C\c3ccc([N+](=O)[O-])o3)[nH]c2c1	Peg3 prom inh-1 105, TWEAK-Fn14 inh 99, KKLEB cytotox -68 | Peg3 prom inh-2 84
O=C(Nc1ccc(NC(=O)c2cccs2)cc1)c1ccc2c(c1)OCO2	none
NC(=O)C1CCN(C2=C(Cl)C(=O)c3ccccc3C2=O)CC1	Peg3 prom inh-1 73.4, HIF-2a block 94.2 | Peg3 prom inh-2 97.9
COc1ccc(NC(=O)N(C)[C@H]2C[C@H]3c4[nH]c5ccc(-c6cccc(C)c6)cc5c4CCN3C[C@H]2[C@H](C)O)cc1	Peg3 prom inh-1 92.3 | Peg3 prom inh-2 53.1
O=Nc1c(-c2c(O)[nH]c3cc(Br)ccc23)[nH]c2ccccc12	Peg3 prom inh-1 101, TROY signal inh 69, TWEAK-Fn14 inh 91, CF NFkB inh 107 | Peg3 prom inh-2 98
O=C(COc1ccc(Cl)cc1Cl)Nc1ccccn1	Peg3 prom inh-1 92.0, TROY signal inh 88.8, TWEAK-Fn14 inh 107.8, KKLEB cytotox -92.4, HIF-2a block 80.5 | Peg3 prom inh-2 87.3
NC(=O)c1nsc(C(=O)N(c2ccccc2F)C(C(=O)NCc2ccccc2)c2ccc(O)cc2)c1N (configuration not stated)	Peg3 prom inh-1 75, CF NFkB inh 90, KKLEB cytotox -54 | Peg3 prom inh-2 57
COCCn1c(SCC(=O)NC2(C#N)CCCCC2)nc2ccccc2c1=O	none
O=C(NNC(=O)c1cnccn1)c1ccc(Cl)cc1	none
OC(c1ccccc1)(c1nc(-c2ccc(Cl)cc2)cs1)C(F)(F)F (configuration not stated)	none
C=CCn1cc(-c2ccc(Cl)cc2)cc(C#N)c1=O	none
CN1CCN(S(=O)(=O)c2cccc(C(=O)Oc3ccccc3Cl)c2)CC1	none
Cc1ccc(Nc2ncc3c(=O)[nH][nH]c(=O)c3n2)cc1	none
O=c1oc2ccccc2cc1-c1nc2ccccc2o1	none
c1cncc(-c2nc(NCC3COc4ccccc4O3)c3ccccc3n2)c1 (configuration not stated)	Peg3 prom inh-1 58.4 | Peg3 prom inh-2 68.3
CC(NNC(=S)N1CCN(c2ccccn2)CC1)c1nccc2ccccc12 (configuration not stated)	Peg3 prom inh-1 91.7, HIF-2a block 52.0 | Peg3 prom inh-2 87.5
Oc1c(Br)cc(Br)c2cccnc12	Peg3 prom inh-1 50 | Peg3 prom inh-2 59
Cc1ccc(CS(=O)(=O)c2ccc(C(=O)N3CCCCC3)cc2[N+](=O)[O-])cc1	none
Cc1c(/C=N/NC(=O)c2sc3ccccc3c2Cl)cnn1C	none
CCCn1c(N)c(C(=O)CSc2nc3ccccc3c(=O)n2Cc2ccccc2)c(=O)[nH]c1=O	none
CCOC(=O)Nc1ccc2c(c1)nc(CN1CCCCC1)n2C	none
O=C(OCc1ccc(Br)cc1)c1cc([N+](=O)[O-])ccc1N1CCOCC1	none
CN(C)S(=O)(=O)c1ccc(Cl)c(NC(=O)COC(=O)CNS(=O)(=O)c2c(F)cccc2F)c1	none
O=C(CCSc1nc2ccccc2s1)N/N=C/c1c(O)ccc2ccccc12	Peg3 prom inh-1 53.8 | Peg3 prom inh-2 59.1
COc1cc(C(=O)NCCc2c[nH]c3ccccc23)ccc1OCc1c(C)noc1C	Peg3 prom inh-1 63 | Peg3 prom inh-2 inactive
O=C(Nc1cccc(NC(=O)c2cccs2)c1)c1ccc([N+](=O)[O-])o1	Peg3 prom inh-1 54.7

Screens as filed in PubChem.
